Screens: PubChem BioAssay, National Center for Advancing Translational Sciences (NCATS)
Tb PYK inh: qHTS of Trypanosoma Brucei Inhibitors; pyruvate kinase (Trypanosoma brucei), Q57TT1; TbPYK enzyme, Kinase-Glo Plus ATP luminescence, 45 min; Potency, µM (highest dose often 76.8 µM), without a hit: top-dose activity, negative = inhibition, usual class: inhibitors; hit rate 0.12% among 410,000; AID 624173, 2012; note: % is set by controls: 0 for no effect and ±100 for the full control effect; nearly all actives have a fitted effect of over 50% in size
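Luminescent Kinase-Glo Plus end-point after 45 min room-temperature reaction of T. brucei pyruvate kinase started with 130 uM ADP (final). Buffer TEA 50 mM pH 7.2 with KCl, MgCl2, BSA, Tween-20; titration-based qHTS with fitted concentration-effect curves.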
LmPK inh: qHTS Assay for Inhibitors of Leishmania Mexicana Pyruvate Kinase (LmPK). Q27686. purified LmPK, Kinase-Glo ATP luminescence, 1 h. Potency, µM (titrated, usually from 57.5 µM), for inactives: at the top dose activity change, negative = inhibition, actives largely listed as inhibitors. hit rate 0.37% among 290,000. AID 1721, 2009; note: % is set by controls: 0 for no effect and ±100 for the full control effect
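0.1 nM LmPK, 0.5 mM PEP, 0.1 mM ADP; 50 mM imidazole pH 7.2, 7 mM MgCl2, 50 mM KCl; 1 h RT. Kinase-Glo luminescence readout, normalized to no-enzyme (full inhibition) and uninhibited wells.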
Giardia FBPA inh: qHTS Assay for Inhibitors of Fructose-1,6-bisphosphate Aldolase from Giardia Lamblia; purified Giardia FBPA; Potency, µM (top dose mostly 59.6 µM), for the others: at the top dose activity, negative = inhibition, hits mostly inhibitors; hit rate 0.71% among 290,000; AID 2451, 2010; note: % is set by controls: 0 for no effect and ±100 for the full control effect; nearly all actives have a fitted effect of over 55% in size
Target sequence (A8B2U2 whole entry, looked up): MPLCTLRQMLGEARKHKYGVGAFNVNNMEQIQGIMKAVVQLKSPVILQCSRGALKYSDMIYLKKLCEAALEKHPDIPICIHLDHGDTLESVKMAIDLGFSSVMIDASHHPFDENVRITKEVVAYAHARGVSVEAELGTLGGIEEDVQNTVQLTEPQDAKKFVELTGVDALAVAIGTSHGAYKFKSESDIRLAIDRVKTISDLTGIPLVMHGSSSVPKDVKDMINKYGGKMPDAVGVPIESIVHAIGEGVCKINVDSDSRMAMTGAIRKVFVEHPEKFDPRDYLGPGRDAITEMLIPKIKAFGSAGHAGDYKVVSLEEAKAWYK
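40 nM FBPA preincubated 10 min at RT with compound (up to 57.5 uM final), then substrate plus GAPDH/TPI/NAD/arsenate coupling and diaphorase/resazurin added. Fluorescence read after 20 min at RT, 525/598 nm.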
RE007 growth inh: qHTS Assay for Inhibitors of the HIV-1 protein Vpr. S. pombe RE007 Vpr strain, BacTiter-Glo ATP luminescence, 24 h. Potency, µM (titrated, usually from 92.2 µM), without a hit: at the highest dose activity change, negative = less growth, actives largely listed as inhibitors. hit rate 0.21% among 360,000; active = well fitted falling curve with a large enough effect; inconclusive = small, poorly fitted or top-dose-only effect; inactive = no such curve, though single readings can be large or run the other way; note: % is set by controls: 0 for no effect and ±100 for the full control effect; nearly all actives have a fitted effect of over 50% in size
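Fission yeast RE007 carrying one integrated HIV-1 vpr copy, seeded at OD 0.01 in PMG+AL medium with 23 nL pinned compound. Grown 24 h at 30 degrees; viability read by BacTiter-Glo luminescence after 5 min.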
NS1 inh: qHTS Assay for Inhibitors of Influenza NS1 Protein Function; hit rate 0.4% among 270,000; Potency, µM (highest dose often 46.1 µM), for inactives: top-dose activity, positive = more growth; AID 2326, 2010; calls by dose curve; note: actives are rising curves; nearly all actives have a fitted effect of over 50% in size
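Recovery from NS1-induced slow growth read by OD600 in budding yeast switched to galactose assay medium (pH 6.0, -URA) at 1:100 dilution. Compound 23 nl per well; the matching strain lacking NS1 serves as control.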
Sm TGR block: qHTS Assay for the Inhibitors of Schistosoma Mansoni Peroxiredoxins | Schistosoma mansoni thioredoxin glutathione reductase (TGR), Q962Y6 | purified TGR, DTNB reduction, TNB absorbance 405 nm | Potency, µM (doses to about 114 µM), without a hit: top-dose activity change, negative = inhibition, hits mostly inhibitors | hit rate 3% among 360,000; note: % is set by controls: 0 for no effect and ±100 for the full control effect; nearly all actives have a fitted effect of over 60% in size
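TGR 20 nM + NADPH 100 uM (dispensed conc.), cpd preinc 15 min RT; start with NADPH (500 uM addition) then DTNB (15 mM addition). Kinetic TNB absorbance, 405 nm filter. Four-parameter Hill fit across titration.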
* = called active by the depositor; ? = inconclusive; nt = no result shown. Hits are enriched below; roughly 3.5% of the tested compounds scored in any of these assays. Unless noted, calls come from the whole dose curve; as a rule, active = well fitted curve in the direction sought with a large enough effect; inconclusive = small, poorly fitted or top-dose-only effect, or another doubt; inactive = no such curve, though single readings can be large; an effect the other way counts as inactive or inconclusive. Potency is the fitted concentration of half-maximal effect.

SMILES	Tb PYK inh	LmPK inh	Giardia FBPA inh	RE007 growth inh	NS1 inh	Sm TGR block
Cc1nnc(NCc2ccccc2)c2c1nnn2Cc1ccccc1Cl	4%	nt	nt	nt	nt	-3%
COc1cc(C2Nc3cccc4cccc(c34)N2)ccc1O	-4%	-22%	?	4%	23%	4µM*
CC1(c2ccc(Cl)cc2)NC(=O)N(CC(=O)NCCC2=CCCCC2)C1=O (stereo not drawn)	1%	nt	nt	3%	nt	1%
COc1ccc(Cn2c(SCc3ccc(C(=O)NCc4cccs4)cc3)nc3cccnc32)cc1	0%	nt	nt	nt	nt	2%
COc1cc2[nH]c(=O)n(CCCC(=O)N(C)Cc3ccccc3)c(=O)c2cc1OC	-2%	nt	nt	nt	nt	-1%
O=C(/C=C/c1ccc([N+](=O)[O-])s1)N1CCCCC1	-3%	5%	1%	?	nt	20µM*
COc1cc(/C=C2\C(=O)ON=C2c2ccccc2)cc(Cl)c1O	-4%	-5%	-22%	-16%	nt	7.1µM*
CCc1c(C)c(C#N)c2[nH]c3ccccc3n2c1=S	14µM*	?	?	-10%	-45%	0.56µM*
Cc1ccc(CNC(=O)c2ccc([N+](=O)[O-])o2)cc1	-1%	2%	-16%	?	-148%	35µM*
COc1ccc(C(C)=O)cc1COc1ccc(-n2cnnn2)cc1	4%	2%	-4%	-10%	-53%	20µM*
CCNC(=O)COc1ccc(/C=C2\COc3ccccc3C2=O)cc1OC	-1%	-2%	4%	-1%	-33%	40µM*
Cc1cc(=O)n2nc(N3CCC(C(=O)Nc4ccc(Br)cc4F)CC3)sc2n1	-4%	nt	nt	nt	nt	5%
COc1ccccc1OCC(=O)N/N=C/C=C/c1ccc([N+](=O)[O-])o1	-4%	-1%	-2%	-10%	-49%	45µM*
CCOC(=O)N1CCN(Cc2c(O)ccc3ccccc23)CC1	4%	-3%	-6%	-20%	1%	0.28µM*
Cc1cccc(C(=O)N2CCc3cc(CNC(=O)c4ccc(Br)o4)ccc32)c1	0%	nt	nt	nt	nt	3%
CC(=O)N1CCc2c(sc3c2c(=O)n(-c2ccccc2)c(=O)n3CC(=O)c2ccc(F)cc2)C1	-2%	nt	nt	nt	nt	6%
O=C(NC1CCCC1)c1ccc(CS(=O)Cc2ccccc2Cl)o1 (stereo not drawn)	-7%	-1%	nt	7%	1%	32µM*
Cc1cccc(Nc2ncc3c(n2)CC(c2ccco2)CC3=O)c1 (stereo not drawn)	3%	6%	1%	-17%	-6%	-3%
Cc1cc(-n2c(=O)[nH]c(=O)n(C)c2=O)ccc1Oc1ccc(S(=O)(=O)C(F)(F)F)cc1	-8%	nt	nt	nt	nt	nt
COc1cccc(NC(=O)C2CC(=O)N(Cc3ccco3)C2)c1 (stereo not drawn)	4%	nt	nt	-1%	nt	-12%
COc1ccccc1C(=O)Nc1ccc2nc(SCC(=O)N3CCCC3)sc2c1	9%	nt	nt	nt	nt	-1%
CCN(CC)c1ccc(/C=C2\C(=O)c3ccc(C(=O)O)cc3C2=O)cc1	25µM*	-21%	-6%	-20%	-40%	0%
O=C(NCc1ccccc1)c1ccc2nc(-c3ccco3)c(-c3ccco3)nc2c1	?	11%	?	-12%	30%	1.4µM*
Cc1ccc(C(=O)Nc2ccccc2C(=O)OCc2cc(=O)n3nc(C4CC4)sc3n2)cc1	4%	nt	nt	nt	nt	0%
O=C(N/C(C(=O)N1CCOCC1)=C(\Sc1ncccn1)c1ccccc1)c1ccccc1	2%	-13%	-13%	20%	8%	40µM*
